High-throughput results deposited in PubChem by National Center for Advancing Translational Sciences (NCATS).
RGS4 inh = human RGS4 inhibition | AID 504845 | Potency, µM (titrated, usually from 114 µM), actives largely listed as inhibitors | P49798 | Transcreener GDP fluorescence polarization, RGS4-accelerated GTP hydrolysis | 0.039% of 390,000 active; also: nearly all actives have a fitted effect of over 75% in size
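MLSMR compounds (23 nl, pin-transferred) preincubated 10 min at room temperature with a 500nM (2x) first reagent, then RGS4 at 900nM (2x) plus Transcreener GDP mix added; fluorescence polarization (620/688 nm) read before and after 90 min at 30 °C.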
LDHA block = inhibitors of human lactate dehydrogenase A. P00338. purified LDHA, NADH/diaphorase-resazurin fluorescence; stronger effect = lower value. activity change, % (values are at about 110 or 230 µM). 0.15% of 480,000 active; in the data active = activity change below about -30%; inconclusive = mostly about -25% to -30%
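Remaining NADH was detected by diaphorase (0.133 mg/mL) converting 37 µM resazurin to fluorescent resorufin, read at 0 and 20 minutes. The preceding 5-minute room-temperature reaction used 2 nM LDHA, 0.2 mM sodium pyruvate and 0.06 mM NADH at pH 7.4.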
Mito fusion yeast = mitochondrial division inhibition or fusion activation; S. cerevisiae fusion-defective mutant growth rescue, CellTiterGlo 48 h; Potency, µM (top dose mostly 46.1 µM), actives largely listed as activators; 0.23% of 320,000 active; also: nearly all actives have a fitted effect of over 45% in size
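Temperature-sensitive fusion-defective S. cerevisiae (e.g. fzo1-1, mgm1-5) were grown with compound in YPEG medium (3% ethanol, 3% glycerol) for 48 hours at 37C. Growth rescue was measured as viability by CellTiterGlo luminescence after 10 minutes at ambient.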
ASM inhibitor = human S-ASM enzyme inhibition | placental ASM, HMU-PC fluorogenic substrate, 60 min | 0.006% of 340,000 active | Potency, µM (top dose mostly 57.5 µM), most hits filed as inhibitors | P17405
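qHTS format. ASM enzyme prepared from human placenta hydrolyses the fluorogenic substrate HMU-PC0 (9 uM final) over 60 min at 37 °C after a 10 min compound preincubation.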
ClpP mod = qHTS Assay for Activators of ClpP; purified B. subtilis ClpP, FRET peptide cleavage, 20 min; Potency, µM (doses to about 57.5 µM); 1.9% of 340,000 active; AID 651965, 2013; active = well fitted falling curve with a large enough effect; inconclusive = small, poorly fitted or top-dose-only effect; inactive = no such curve, though single readings can be large or run the other way; also: the source files actives as falling curves though it sought activators and does not explain the sign; nearly all actives have a fitted effect of over 65% in size
Target sequence (P80244 whole entry, looked up): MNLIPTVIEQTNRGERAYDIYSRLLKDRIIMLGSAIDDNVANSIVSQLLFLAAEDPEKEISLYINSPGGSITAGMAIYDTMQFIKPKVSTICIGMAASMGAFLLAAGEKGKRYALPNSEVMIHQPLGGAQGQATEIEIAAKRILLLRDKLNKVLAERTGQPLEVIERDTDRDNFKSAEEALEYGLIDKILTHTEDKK
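Buffer: 100 mM Tris/HCl pH8, 100 mM KCl, 0.05% low protease BSA, 2.5% glycerol, 0.01% Tween-20. ClpP 10 microg/mL final; 20 min RT; delta FRET normalized to ADEP and DMSO controls.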
IDH1 R132H inh = inhibitors of human mutant IDH1 R132H. 0.093% of 390,000 active. Potency, µM (doses to about 76.6 µM), actives largely listed as inhibitors. O75874. IDH1-R132H enzyme, NADPH consumption, diaphorase/resazurin fluorescence; also: nearly all actives have a fitted effect of over 65% in size
Target sequence (O75874 whole entry R132H, stated change not applied): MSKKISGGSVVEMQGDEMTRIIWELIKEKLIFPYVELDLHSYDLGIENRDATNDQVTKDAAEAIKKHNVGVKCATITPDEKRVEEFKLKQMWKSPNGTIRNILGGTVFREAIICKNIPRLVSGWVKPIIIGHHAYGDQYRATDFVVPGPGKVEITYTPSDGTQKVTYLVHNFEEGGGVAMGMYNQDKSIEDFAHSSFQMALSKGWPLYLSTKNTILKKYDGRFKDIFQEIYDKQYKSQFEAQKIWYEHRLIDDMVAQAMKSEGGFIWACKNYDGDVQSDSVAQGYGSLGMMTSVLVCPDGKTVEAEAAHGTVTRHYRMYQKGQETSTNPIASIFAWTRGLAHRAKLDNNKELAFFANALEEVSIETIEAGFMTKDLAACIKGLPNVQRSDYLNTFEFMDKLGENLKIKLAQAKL
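IDH1-R132H (0.5 ug/mL dispensed) in pH 7.5 Tris buffer was preincubated 30 min with compound, then given a substrate mix of 0.016 mM NADPH and 2 mM alpha-KG for 80 min at room temperature; remaining NADPH was read by diaphorase/resazurin fluorescence.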
Large screens that a line does not name were inactive. The full list was thinned out, with hits kept by preference. Unless noted, calls follow the shape of the dose curve; as a rule, active = well fitted curve in the direction sought with a large enough effect; inconclusive = small, poorly fitted or top-dose-only effect, or another doubt; inactive = no such curve, though single readings can be large; an effect the other way counts as inactive or inconclusive.

CC(C)c1nc2c(c(=O)c3ccccc3n2C)c(=O)n1-c1ccc(F)cc1	ClpP mod 28.2µM
COc1ccc(Nc2nc3ccccc3nc2NS(=O)(=O)c2ccc(F)cc2)c(OC)c1	none (no result: RGS4 inh, Mito fusion yeast, ASM inhibitor, ClpP mod, IDH1 R132H inh)
COCCCNC(=O)c1ccccc1NS(C)(=O)=O	ClpP mod 28.2µM
C/C(=C/C(=O)C(F)(F)F)N1CCN(C/C=C/c2ccccc2)CC1	none (no result: RGS4 inh, Mito fusion yeast, ASM inhibitor, ClpP mod, IDH1 R132H inh)
Cc1cccc(-n2ncc3c(NCc4ccccn4)ncnc32)c1	ClpP mod inconclusive
C[C@@H]1CN([C@H](C)CO)C(=O)CCCn2cc(nn2)CO[C@H]1CN(C)S(=O)(=O)c1ccc2ccccc2c1	LDHA block -34.2 (no result: RGS4 inh, Mito fusion yeast, ASM inhibitor)
CN1CCN(C(C(=O)O)c2cn(Cc3ccccc3)c3cc(C(=O)O)ccc23)CC1 (stereo not drawn)	none (no result: RGS4 inh, Mito fusion yeast, ASM inhibitor, ClpP mod, IDH1 R132H inh)
CCOc1ccccc1-n1nnnc1SCC(=O)NC(=O)Cc1ccccc1	ClpP mod 25µM
Cc1ccc(C(=O)Oc2cc(-c3ccccc3)no2)cc1	none
CC(OC(=O)CCN=C1NS(=O)(=O)c2ccccc21)C(=O)Nc1ccc(F)c(F)c1F (stereo not drawn)	ClpP mod 32µM
CCOC(=O)C1(C)C=C(Nc2ccc(NC(C)=O)cc2)C(=O)N1c1ccc(NC(C)=O)cc1 (stereo not drawn)	ClpP mod 25µM
Cc1ccc(S(=O)(=O)N2CCOCC2)cc1NC(=O)CNCc1cccnc1	LDHA block -40
COc1ccc(NC(C)(C)c2nnnn2-c2c(C)cccc2C)cc1OC	none (no result: RGS4 inh, Mito fusion yeast, ASM inhibitor, ClpP mod, IDH1 R132H inh)
O=C(CSc1nc2c([nH]c3ccccc32)c(=O)n1-c1ccc(F)cc1)Nc1ccc2c(c1)OCCO2	ClpP mod 22µM (no result: Mito fusion yeast, ASM inhibitor)
Nc1c(C(=O)NCc2ccco2)c2nc3ccccc3nc2n1CCc1ccc(F)cc1	RGS4 inh inconclusive, Mito fusion yeast inconclusive, ClpP mod 16µM, IDH1 R132H inh inconclusive
Cc1c(C#N)c2ncn(Cc3ccccc3)c(=O)c2n1-c1ccccc1	none
Cc1ccc(Cn2c(N)c(S(=O)(=O)c3cccs3)c3nc4ccccc4nc32)cc1	ClpP mod 3.2µM
CC(C(=O)N1CCc2ccccc2C1)N(C)CC(=O)Nc1ccc(Cl)c(C(F)(F)F)c1 (stereo not drawn)	none (no result: RGS4 inh, Mito fusion yeast, ASM inhibitor, ClpP mod, IDH1 R132H inh)
CNc1nc(Nc2ccc(C)c(Cl)c2)c2cnn(C)c2n1	IDH1 R132H inh 29µM
Fc1ccc(N/N=C/c2cccc(Cl)c2)c(F)c1	none (no result: RGS4 inh, Mito fusion yeast, ASM inhibitor, ClpP mod, IDH1 R132H inh)
O=C(CN1C(=O)c2ccccc2C1=O)NCCc1c[nH]c2ccc(Cl)cc12	none
O=C(O)c1ccc(NCc2cccc(Br)c2)cc1	Mito fusion yeast 10µM
COc1cc(NS(=O)(=O)c2cccc(Br)c2)c(C(=O)O)cc1OC	none (no result: RGS4 inh, Mito fusion yeast, ASM inhibitor, ClpP mod, IDH1 R132H inh)
CC(=O)Nc1ccc(NC(=O)C2CCN(c3nc4ccccc4nc3OC(C)C)CC2)cc1	none (no result: RGS4 inh, Mito fusion yeast, ASM inhibitor, ClpP mod, IDH1 R132H inh)
CCOC(=O)c1cc2c(=O)n3ccccc3nc2n(CCOC)c1=NC(=O)c1ccncc1	ClpP mod 12.6µM
O=C(O)CN1C(=O)/C(=C\c2cc(Br)ccc2OCc2ccc(Cl)cc2)SC1=S	RGS4 inh inconclusive, LDHA block -40.2, IDH1 R132H inh inconclusive
FC(F)(F)c1cc(-c2cccs2)nc(-n2cc(Cl)cn2)n1	ClpP mod 32µM
CCOC(=O)NN1C(=O)c2ccccc2NC1c1ccccc1 (stereo not drawn)	RGS4 inh inconclusive, ClpP mod 31.6µM
COc1ccc(C2C(C#N)=C(C)NC3=C2C(=O)CC(C)(C)C3)cc1 (stereo not drawn)	ClpP mod 28.2µM
O=c1c2c(nc3c(-c4cccc5ccccc45)c[nH]n13)CCC2	ClpP mod 11µM
COc1ccc(Cn2c(SCc3ccc(C(=O)NCCc4ccccc4)cc3)nc3cccnc32)cc1	none (no result: Mito fusion yeast, ASM inhibitor)
CCOC(=O)c1cc2c(=O)n3ccccc3nc2n(C(C)C)c1=NC(=O)c1c(-c2ccccc2Cl)noc1C	none (no result: ClpP mod)
Cc1ccc(S(=O)(=O)c2cn(Cc3ccccc3)c3cc(N4CCCC4)c(F)cc3c2=O)cc1C	ClpP mod 13µM (no result: Mito fusion yeast, ASM inhibitor)
CCOc1ccccc1CNC(=O)c1ccc(Cn2c(SCc3ccccc3)nc3cccnc32)cc1	ClpP mod 16µM (no result: Mito fusion yeast, ASM inhibitor)
